# High-throughput results from PubChem BioAssay.
# An excerpt weighted towards active compounds, which were near 6% of everything screened.
# Sfp PPTase inh = blocks B. subtilis Sfp PPTase activity. Q9F4F7. Biochemical Sfp PPTase activity, qHTS. Potency, µM, inactives show largest response in the series, negative = inhibition, most hits filed as inhibitors. actives 3.5% (n = 310,000). AID 1490;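 also: the enzyme is Sfp with the accession as filed and its product quenches rhodamine fluorescence; 0% = enzyme reaction without inhibitor and -100% = no enzyme wells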
#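 Reaction rates are the 30-min fluorescence difference (ex 525, em 598 nm) in wells containing 15 nM Sfp, 5 uM rhodamine-CoA and 12.5 uM BHQ-2-YbbR at pH 7.6 with 10 mM MgCl2.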
# Tau fluor counter = counter-screen for tau fibril formation inhibitors; Potency, µM (top dose mostly 57.7 µM), without a hit: at the top dose activity change, negative = decrease; tau K18 P301L Alexa594 fluorescence, heparin fibrillization; actives 0.93% (n = 280,000); also: nearly all actives have a fitted effect of over 55% in size
#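 Human K18 P301L tau (15 uM unlabeled plus 0.24 uM Alexa 594-labeled, final) in 100 mM sodium acetate pH 7 was mixed with compound and 20 uM heparin and incubated 6 hr at 37 C.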
# PLK1 PBD block = PLK1 (human) polo-box domain binding inhibition. P53350. Plk1 PBD binding of FITC phosphopeptide, fluorescence polarization. Potency, µM, without a hit: max response, negative = inhibition, actives largely listed as inhibitors. actives 2.8% (n = 360,000). AID 720504; also: series mostly up to about 57 µM; nearly all actives have a fitted effect of over 65% in size
# Target sequence (P53350 whole entry, looked up, the tested form may be a part): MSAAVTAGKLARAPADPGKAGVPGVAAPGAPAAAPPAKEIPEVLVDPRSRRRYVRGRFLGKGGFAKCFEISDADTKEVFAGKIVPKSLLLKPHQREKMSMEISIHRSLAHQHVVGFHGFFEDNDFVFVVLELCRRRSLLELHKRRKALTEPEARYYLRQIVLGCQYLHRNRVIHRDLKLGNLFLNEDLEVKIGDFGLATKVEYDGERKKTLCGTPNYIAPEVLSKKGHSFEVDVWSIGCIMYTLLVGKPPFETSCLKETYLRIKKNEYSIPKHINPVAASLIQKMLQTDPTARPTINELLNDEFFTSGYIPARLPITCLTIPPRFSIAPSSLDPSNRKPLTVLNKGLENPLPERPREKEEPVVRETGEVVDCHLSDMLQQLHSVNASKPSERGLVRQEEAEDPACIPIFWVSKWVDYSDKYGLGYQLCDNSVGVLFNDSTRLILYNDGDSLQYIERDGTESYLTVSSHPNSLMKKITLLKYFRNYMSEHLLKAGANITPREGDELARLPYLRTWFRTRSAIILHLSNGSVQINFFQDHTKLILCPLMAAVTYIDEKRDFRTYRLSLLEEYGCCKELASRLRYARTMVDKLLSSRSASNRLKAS
# VDR inhibitor = vitamin D3 receptor (human) inhibition; P11473; actives 0.93% (n = 400,000); VDR-SRC2-3 peptide fluorescence polarization, 2 h; Potency, µM, without a hit: max response, negative = inhibition, hits mostly inhibitors
#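 Compounds are added to VDR with labelled SRC2-3 coactivator peptide and held 2 h at room temperature. Inhibition of the VDR–peptide interaction is then read as a change in fluorescence polarization.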
# Tau ThT inhib = blocks human tau fibril formation measured by thioflavin T; recombinant tau K18 P301L (four-repeat tau fragment), heparin-induced fibrillization, ThT fluorescence; Potency, µM (series often up to 57.4 µM), without a hit: at the top dose activity, negative = inhibition, actives largely listed as inhibitors; actives 2.1% (n = 270,000); also: nearly all actives have a fitted effect of over 55% in size
#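 Heparin-induced fibrillization of the P301L-mutant K18 repeat-domain fragment of human tau was followed by ThT binding in quantitative high-throughput format.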
# Tau FP inhib = inhibitors of human tau fibril formation | P10636 | K18 P301L tau heparin fibrillization, Alexa594 FP, 6 h | Potency, µM (highest dose often 57.7 µM), for the others: at the highest dose activity, negative = inhibition, actives largely listed as inhibitors | actives 0.39% (n = 280,000) | AID 1468; also: nearly all actives have a fitted effect of over 55% in size
#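 Human tau K18 […] P301L fragment, 15 uM unlabeled plus 0.24 uM Alexa 594-labeled tau (final), with compound and 20 uM heparin in 100 mM sodium acetate pH 7; 6 hr at 37 C, then Alexa 594 FP read.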
# Active calls of the source: *; ? = inconclusive; / = no result given; [ ] = dose if it differs, or a comment. Calls follow the shape of the dose curve; as a rule, active = well fitted curve in the direction sought with a large enough effect; inconclusive = small, poorly fitted or top-dose-only effect, or another doubt; inactive = no such curve, though single readings can be large; an effect the other way counts as inactive or inconclusive. Unless noted, % is scaled to controls: 0 for no effect and ±100 for the full control effect; potency is read from the fitted curve at half-maximal effect.
SMILES,Sfp PPTase inh,Tau fluor counter,PLK1 PBD block,VDR inhibitor,Tau ThT inhib,Tau FP inhib
COc1cccc(C2=CC(c3cccs3)n3nnnc3N2)c1 (stereo not given),-17%,-18%,-5%,9%,-13%,-3%
CC(C)(C)c1ccc(-n2nc(C(N)=O)c(O)cc2=O)cc1,14%,4%,4.7µM*,?,0%,7%
Cc1cc2nc(-c3cccnc3SCC(=O)NCc3ccco3)[nH]c2cc1C,40µM*,-13%,-12%,-8%,?,-14%
COC(=O)C(Cc1c[nH]c2ccccc12)NC(=O)c1cc(-c2ccc(OC)c(OC)c2)oc1C (stereo not given),32µM*,?,-6%,?,?,?
CCCCCOC(=O)Cn1c(=O)oc2ccc(C)cc21,-15%,-3%,-5%,-7%,-5%,0%
O=C(O)c1c2c(nc3ccccc13)/C(=C/c1ccc(O)cc1)CC2,-21%,-8%,19µM*,-7%,-18%,9%
Cc1ccc(N/N=C(\C#N)C(N)=S)cc1C,56µM*,-23%,-19%,?,?,3%
OC[C@@H]1CN(Cc2ccc(Cl)cc2)C[C@H](n2cnc3c(NC4CC4)ncnc32)O1,/,/,5%,/,/,/
O=C(/C=C/c1ccccc1Cl)NC1CCS(=O)(=O)C1 (stereo not given),5%,6%,3.8µM*,?,1%,0%
COc1ccc2nc3ccccc3nc2c1N,4.5µM*,?,-21%,?,10µM*,?
COC(=O)c1cc(NC(=O)c2nccnc2C(=O)O)cc(C(=O)OC)c1,56µM*,-8%,-5%,6%,-16%,0%
Cc1cccc(CC(Cc2nc3ccccc3[nH]2)c2nc3ccccc3[nH]2)c1 (stereo not given),40µM*,?,-7%,3%,-12%,-16%
Nc1ccccc1Nc1cc(-c2ccccc2)nn1-c1ccccc1,-10%,14µM*[quencher],-7%,-6%,?,16%
COc1ccc2c(c1)CC(C(=O)NCCN1CCN(c3cccc(Cl)c3)CC1)CO2 (stereo not given),/,-20%,/,3%,?,0%
Cn1c(SCc2ccc(C(C)(C)C)cc2)nnc1C1COc2ccccc2O1 (stereo not given),-5%,-7%,1%,19%,-16%,14%
CN(C(=O)CSc1cc(C(=O)c2nccn2C)c2ccccc2n1)c1ccccc1,-9%,1%,3%,10%,/,-8%
CN1CCc2c(sc3nc(NN)n(Cc4ccccc4)c(=O)c23)C1,-17%,?,-4%,-7%,16µM*,-13%
Cc1ccccc1CNC(=O)C(C)Sc1ccccc1 (stereo not given),/,/,-8%,/,/,/
CC1Cc2ccccc2N1Cc1cc(=O)n2ccsc2n1 (stereo not given),-24%,-23%,24µM*,-13%,-19%,17%
COc1ccc(CN2CCN(C(=O)c3cccc4ccccc34)CC2)cc1Br,56µM*,/,-11%,4%,/,/
CCOC(=O)Cc1ccc(NC(=O)NCc2cccn2Cc2ccccc2)cc1,/,?,/,5%,-2%,-5%
COc1ccc(CCNc2nc(-c3sc(C)nc3C)cs2)cc1OC,45µM*,?,-6%,-15%,?,-3%
Cc1ccc2cc(C#N)c(NCCNC(=S)NCCCN(C)C)nc2c1C,-4%,-17%,-4%,-19%,-3%,-7%
Oc1ccc(Cl)c2cccnc12,28%,-25%,4%,?,?,-3%
CC(=O)NS(=O)(=O)c1ccc(NC(=S)NC(=O)c2ccco2)cc1,?,-1%,-14%,22%,-2%,-10%
Cc1c(C(=O)N2CCCCCC2)c(S(=O)(=O)N(Cc2ccccc2)C(C)(C)C)c(C)n1C,/,10%,/,8%,3%,-6%
